# From PubChem BioAssay (NCATS)
# Inconclusive results are not listed. Activity calls are given as the source filed them. The call rests on the fitted dose curve.
# Test: Cytotoxicity counterscreen for inhibitors of SARS-CoV-2 cell entry (AID 1645845); further: nearly all actives have a fitted effect of over 50% in size
# Conditions: cell viability (SARS-CoV-2 entry assay cells); series mostly up to 57.1 µM; activity change, negative = cytotoxicity: at the top concentration
# From the text: Assay Provider: Wei Zheng, Ph.D.
# National Center for Advancing Translational Sciences, National Institute of Health, Rockville, MD.
# SARS-CoV-2 spike protein, within the viral envelope, mediates viral attachment and infection of host cells. The SARS-CoV-2 spike protein specifically binds to the host receptor ACE2 (Angiotensin-converting enzyme 2). This interaction promotes endocytosis of the viral particle, additional events lead to viral-host cell membrane fusion and release of the viral contents, allowing viral replication.
# While SARS-CoV-2 requires BSL-3 facilities for live virus work, pseudo-typed partices (PP) that incorporate SARS-CoV-2 spike proteins without replication elements could facilitate studies on viral entry mechanisms in a BSL-2 setting. This PP cell entry assay could also enable screening of small molecule compound libraries in BSL-2 setting to identify inhibitors of SARS-CoV-2 cell entry. To eliminate false positive compounds, ATP content cytotoxicity assay was screened in the same cell line.
# SEQUENCE No. (e.g., 1, 2, 3, etc.); […] (e.g., Cells, Incubation, Reagent, etc.); VALUE and DESCRIPTION.
# 1. Cells. Seed 1500 HEK293-ACE2 cells (Expi293F with stable expression of human ACE2) in 2 uL/well media (DMEM, 10% FBS, 1x L-glutamine, 1x Pen/Strep, 1 ug/ml puromycin) in white 1536-well assay plates (Greiner #782073).
# 2. Incubation. Incubate at 37 C with 5% CO2 overnight (~16 h).
# 3. Compounds. Dispense 23 nL/well compounds in DMSO via pin transfer.
# 4. Incubation. Incubate for 1 h at 37C 5% CO2.
# 5. Reagent. Dispense 2 uL/well of media (DMEM, 10% FBS, 1x L-glutamine, 1x Pen/Strep, 1 ug/ml puromycin).
# 6. Incubation. Incubate at for 48h at 37C 5% CO2
# 7. Reagent. Dispense 4 uL/well of ATPLite 1step luminescence assay reagent (PerkinElmer #6016739).
# 8. Incubation. Incubate for 15 min at room temperature.
# 9. Detection. Read luminescence signal (Viewlux plate reader, PerkinElmer). Data was normalized with wells containing cells as 100%, and wells without cells (media only control) as 0%.
# On the % scale 0 is the no-effect control and ±100 the full control effect; potency means the concentration at half of the fitted maximal effect.
Compound,outcome,"activity change, negative = cytotoxicity",Potency
CC[N+]1(C)C2CC(OC(=O)[C@H](CO)c3ccccc3)CC1[C@@H]1O[C@H]21 (stereo not given in full),inactive,–,–
CC(C)(S)[C@H](N)C(=O)O,inactive [at 5.25 µM],–,–
CC(=O)O[C@H]1CC[C@@]2(C)C(=CC[C@H]3[C@@H]4CC[C@H](C(C)=O)[C@@]4(C)CC[C@@H]32)C1,–,2.89% (inactive),–
O=P(O)(O)OC(Cn1cncn1)(Cn1cncn1)c1ccc(F)cc1F,inactive,–,–
CCCCC(=O)O[C@]1(C(=O)COC(C)=O)CC[C@H]2[C@@H]3CCC4=CC(=O)C=C[C@]4(C)[C@H]3[C@@H](O)C[C@@]21C,–,3.46% (inactive),–
NCc1ccccc1CC(=O)N[C@@H]1C(=O)N2C(C(=O)O)=C(CSc3nnnn3CC(=O)O)CS[C@H]12,inactive,–,–
c1ccc(CCNCc2ccccc2)cc1,inactive,–,–
Nc1ncnc2c1C(=O)N(c1ccc(C3CCC(CC(=O)O)CC3)cc1)CCO2 (stereo not given),inactive,–,–
CCCCNc1ncc(-c2ccc(CN3CCOCC3)cn2)c(NC2CCC(O)CC2)n1 (stereo not given),–,1.11% [at 27.1 µM] (inactive),–
CN[C@H]1C(=O)N[C@@H]2Cc3ccc(cc3)Oc3cc4cc(c3O[C@@H]3O[C@H](C(=O)O)[C@@H](O)[C@H](O)[C@H]3NC(=O)CCCCCCCCC(C)C)Oc3ccc(cc3Cl)[C@@H](O)[C@@H]3NC(=O)[C@H](NC(=O)[C@@H]4NC(=O)[C@@H](NC2=O)c2cc(cc(O)c2Cl)Oc2cc1ccc2O)c1ccc(O)c(c1)-c1c(O[C@H]2O[C@H](CO)[C@@H](O)[C@H](O)[C@@H]2O)cc(O)cc1[C@@H](C(=O)NCCCN(C)C)NC3=O,–,-3.72% [at 27.1 µM] (inactive),–
COc1ccc2c(c1)CC[C@@H]1[C@@H]2CC[C@]2(C)[C@@H](NCCCCCCN3C(=O)C=CC3=O)CC[C@@H]12,–,-5.07% (inactive),–
CS(=O)(=O)c1ccc(-c2cnc(NCc3ccco3)n3cnnc23)cc1,–,-11.2% (inactive),–
C[C@H](NCCc1ccc(O)cc1)[C@H](O)c1ccc(O)cc1,inactive,–,–
C[C@H]1C[C@@H]2[C@H]([C@@H](O)C[C@@]3(C)[C@H]2CC[C@]3(O)C(=O)COC(=O)CCC(=O)O)[C@@]2(C)C=CC(=O)C=C12,–,-3.92% (inactive),–
COc1ccc(/C=C/C(=O)OCCC(C)C)cc1,inactive [at 114 µM],–,–
O=S(=O)(O)c1ccc2c(N=Nc3ccc(S(=O)(=O)O)c4ccccc34)c(O)c(S(=O)(=O)O)cc2c1,–,-10.8% (inactive),–
COc1ccc2c(=O)c(C)c(-c3ccccc3)oc2c1CN(C)C,inactive,–,–
Cc1c(F)ccc(C(=O)Nc2cc([N+](=O)[O-])ccc2N2CCN(C)CC2)c1Cl,inactive,–,–
C/C=C/C/C=C/CCC(=O)[C@H]1O[C@H]1C(N)=O,–,1.4% (inactive),–
COc1c(-c2ccc3cc(NS(C)(=O)=O)ccc3c2)cc(-n2ccc(=O)[nH]c2=O)cc1C(C)(C)C,–,-21.3% (inactive),–

Compound,outcome,"activity change, negative = cytotoxicity",Potency
COc1ccc(C(=O)N2CCN(c3ccc4c(c3)CCC(=O)N4)CC2)cc1OC,–,–,inactive
O=[N+]([O-])c1ccc(/C=C/c2cccc(CO)n2)o1,–,-10.1% (inactive),–
COc1ccc(S(=O)(=O)N[C@@H](CNc2nc(C)nc(N3CCC(c4ccc5c(n4)NCCC5)CC3)c2C)C(=O)O)cc1,–,-1.5% (inactive),–
C[C@H]1C[C@@H](n2c(Nc3ccc(OC(F)(F)F)cc3)nc3cc(CCC(=O)O)ccc32)CC(C)(C)C1,inactive,–,–
O=S(=O)(Nc1ccc(-c2cccnc2)c2cccnc12)c1cccc(C(F)(F)F)c1,–,–,14.1 µM (active)
CCOC(=O)COc1ccc2c(=O)cc(-c3ccccc3)oc2c1,–,-25.8% (inactive),–
OCC1OC(c2ccc(Cl)c(Cc3ccc(OC4CCOC4)cc3)c2)C(O)C(O)C1O (stereo not given),–,2.53% (inactive),–
CC(C)(CO)n1cc(C(=O)c2cncc(NC(=O)Cc3ccc(Cl)cn3)c2)c2cnc(N)nc21,inactive,–,–
COCC1=C(C(=O)O)N2C(=O)[C@@H](NC(=O)/C(=N\OC)c3csc(N)n3)[C@H]2SC1,–,2.06% (inactive),–
CNC(=O)c1cc(Oc2ccc3nc(N[C@@H]4CCCC[C@H]4O)sc3c2)ccn1,–,-49.9% (inactive),–
Cc1oc(=O)oc1COC(=O)N1CC[C@@H](N2CC/C(=C\C3=C(C(=O)O)N4C(=O)[C@@H](NC(=O)/C(=N/O)c5nsc(N)n5)[C@H]4SC3)C2=O)C1,inactive,–,–
CC(C)c1cc(CNc2nc(Nc3cc(C4CC4)[nH]n3)cc(N3CCN(C)CC3)n2)on1,–,–,12.6 µM (active)
O[C@@H]([C@H](O)[C@@H](O)CBr)[C@@H](O)CBr,–,-26.4% (inactive),–
CCCCC(CC)COc1ccc(-c2nc(-c3ccc(OC)cc3)nc(-c3ccc(OCC(CC)CCCC)cc3O)n2)c(O)c1 (stereo not given),–,-8.22% [at 5.25 µM] (inactive),–
CC(C)(O)CNc1nc(Nc2ccnc(C(F)(F)F)c2)nc(-c2cccc(C(F)(F)F)n2)n1,–,-7.57% (inactive),–
CC(C)C(=O)OCC(=O)[C@@]12O[C@H](C3CCCCC3)O[C@@H]1C[C@H]1[C@@H]3CCC4=CC(=O)C=C[C@]4(C)[C@H]3[C@@H](O)C[C@@]12C,–,-7.93% (inactive),–
C[C@H](CCC(=O)O)[C@H]1CC[C@H]2[C@@H]3[C@@H](O)C[C@@H]4C[C@H](O)CC[C@]4(C)[C@H]3CC[C@]12C,inactive,–,–
Cc1cn(CCN2CCN(c3ccccc3-c3cc(C#N)cc(C(=O)NCCCN4CCCC4)c3)CC2)c2ccccc12,–,–,35.5 µM (active)
CCN(c1cc(-c2ccc(CN3CCOCC3)cc2)cc(C(=O)NCc2c(C)cc(C)[nH]c2=O)c1C)C1CCOCC1,–,-17.8% (inactive),–
O=C(Nc1ccccc1)Nc1ccc(-c2ccc(C(=O)[C@@H]3CCC[C@H]3C(=O)O)cc2)cc1,inactive,–,–
